In PubChem BioAssay (NCI):
Compounds without any hit were thinned out: in the full panel of roughly 79,000, 15% have a hit. Values without a mark were called inactive. Calls of active or inactive are those of the source. No stated cut-off is given here; in the data, active means growth inhibition above about 70%; inactive means the rest. Where a SMILES comes first, the peptide text is derived from it. [ ]: non-standard residue; d: D form. ξ: configuration not given here. ξA = CC(N)C(=O)O

What was measured:
[1] = NCI Yeast Anticancer Drug Screen. Data for the rad50 strain (AID 155);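 further: 0% = growth of vehicle-only cultures of the same strain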; details: S. cerevisiae rad50 strain growth inhibition; at 50.0 µM; active compounds read high
How it was run: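 Vehicle-treated cultures provide the reference for the growth inhibition reported for compound-exposed, repair-deficient yeast.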

[2] = NCI Yeast Anticancer Drug Screen. Data for the mec2-1 strain (AID 157); details: S. cerevisiae mec2-1 strain, at 50.0 µM, active compounds read high
How it was run: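 Mutant yeast (mec2-1) grown with compound; growth inhibition relative to vehicle control reported.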

[3] = NCI Yeast Anticancer Drug Screen. Data for the sgs1 mgt1 strain (AID 161);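 further: 0% = growth of cultures given vehicle only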; details: S. cerevisiae sgs1 mgt1 strain, at 50.0 µM, active compounds read high
How it was run: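 Compounds are added to genetically altered yeast, and growth is compared with cultures given vehicle alone to give percent inhibition.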

[4] = NCI Yeast Anticancer Drug Screen. Data for the cln2 rad14 strain (AID 165);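 further: 0% = growth equal to vehicle treated cultures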; details: S. cerevisiae cln2 rad14 strain, at 50.0 µM, active compounds read high
How it was run: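 Readout is yeast growth inhibition versus vehicle-treated controls, using a strain with cln2 and rad14 alterations exposed to compound.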

[5] = NCI Yeast Anticancer Drug Screen. Data for the bub3 strain (AID 167); details: S. cerevisiae bub3 mutant strain, at 50.0 µM, active compounds read high
How it was run: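 Mutant yeast screening strain plus compound; vehicle-treated cultures serve as the 0% inhibition reference.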

[6] = NCI Yeast Anticancer Drug Screen. Data for the mlh1 rad18 strain (AID 175); details: S. cerevisiae mlh1 rad18 strain growth inhibition; at 50.0 µM; active compounds read high
How it was run: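 Genetically defined yeast (DNA repair-deficient) exposed to compounds; growth inhibition determined relative to vehicle.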

Structure (SMILES) | growth inhibition [1] | growth inhibition [2] | growth inhibition [3] | growth inhibition [4] | growth inhibition [5] | growth inhibition [6]
COc1ccc(/C=C2\N=C(c3ccccc3)OC2=O)c(OC)c1C | -6.1% | -4.9% | -1.65% | -60.4% | 1.9% | -9.95%
CC(=O)OC1COC(n2c(=S)n(-c3ccccc3)c(=O)c3cc(Br)ccc32)C(OC(C)=O)C1OC(C)=O (stereo unspecified) | 1.9% | -5.4% | 8.45% | 15.8% | -3.85% | -11.9%
NNc1c(F)c(F)c2c(F)c(F)c(F)c(F)c2c1F | 97.8% (active) | 96.5% (active) | 95.5% (active) | 94.5% (active) | 97.7% (active) | 97.5% (active)
Cc1ccc(S(=O)(=O)NC(=O)c2ncn(C3OC(CO)C(O)C3O)c2N)cc1 (stereo unspecified) | -5.15% | 10.8% | 12.7% | 15.1% | 1.5% | 1.55%
O=S(=O)(NC1c2ccccc2Oc2ccccc21)c1ccc2ccccc2c1 | 28.4% | 11.1% | 16.6% | 19.1% | 9.65% | 39.7%
Cc1nnc(N)c(C#N)c1C | -8.45% | 2.3% | 16.6% | -56.9% | 4.45% | -1.85%
O=C(NCCN1CCCCC1)C(O)(C1CCCCC1)C1CCCCC1 | -6.85% | 7.65% | 12.2% | 19.2% | 9.75% | 3.9%
COc1cc(OC)c(C(C)=O)c(O)c1OC | 2.75% | 1.05% | 10.9% | 10.6% | 11.1% | 15.2%
O=[N+]([O-])c1ccc(/C=C/c2cc(-c3ccccc3)nc3ccc4ccccc4c23)cc1 | -11.1% | 5.1% | 9.9% | 3.2% | -11.9% | 4.5%
Cc1onc(-c2c(Cl)cccc2Cl)c1C(=O)Nc1ccc(Cl)c(Cl)c1Cl | -12.4% | -14.7% | -3.2% | 12.1% | 2.25% | -8.25%
CS(=O)(=O)OC1C(OC(=O)c2ccccc2)COC(OCc2ccccc2)C1OS(C)(=O)=O (stereo unspecified) | -5.4% | 13.2% | -11.9% | -13.3% | 5.35% | 5.7%
CC(=O)C(C(c1ccccc1)N1CCOCC1)N1CCOCC1 (stereo unspecified) | 12.1% | -0.8% | -24% | 1.15% | -23.2% | 6.25%
C=CCS(=O)CC(NC(=O)c1ccccc1)C(=O)O (stereo unspecified) | -32% | -3.75% | 20.6% | -15.4% | 4.1% | -13.4%
CCOC(=O)Cc1cc(=O)oc2cc(O)ccc12 | -22.9% | 2.3% | 4.1% | 22.7% | -1.8% | -1.1%
CC(=O)NC1(C#N)c2ccccc2-c2ccccc21 | 18.6% | 4.2% | 18.9% | 9.3% | 5.25% | 4.55%
O=C1CCC2(c3ccc(Cl)cc3)SCCN12 (stereo unspecified) | 5.8% | -20.5% | -6.85% | 2.75% | 31.8% | -0.15%
CC(C)(C)N[P+](Cc1ccccc1)(NC(C)(C)C)c1ccccc1 | 33.1% | 10.9% | 62% | -9.7% | 3.65% | 8.9%
COC(=O)CNC(=O)Nc1cc(N2C(=O)ON3C2C(C)(C)N(O)C3(C)C)ccc1C (stereo unspecified) | 2.95% | 13.8% | 16.9% | 20.6% | 15.2% | -22.6%
N#CC1(N)c2ccccc2-c2ccccc21 | 34.8% | 1.95% | 3.4% | 9.65% | 3.65% | 4.8%
c1ccc(C2(c3ccccc3)CCc3ccccc3O2)cc1 | 27.5% | 15.6% | 4.7% | -40.5% | -9.6% | 31.9%
COc1cc(C(Nc2ccccn2)c2cc3c(cc2O)OCO3)cc(OC)c1O (stereo unspecified) | 28.2% | 46.5% | 39.3% | 30.9% | 15.7% | 24.2%

Structure (SMILES) | growth inhibition [1] | growth inhibition [2] | growth inhibition [3] | growth inhibition [4] | growth inhibition [5] | growth inhibition [6]
CCOC(=O)C(=CNC(=S)c1ccncc1)C(=O)OCC | -41.6% | -64.5% | -25.8% | 18.9% | -6.6% | -36%
Cc1cc(Br)ccc1N | -3.15% | 1.95% | -9.5% | -36.5% | 19.1% | 9.25%
O=C1CN(CCCN2CCOCC2)CC(=O)N2Cc3ccccc3CN12 | -25.9% | -3.8% | -9.45% | -0.45% | 2.95% | 3.7%
CSc1nc(-c2ccc(C)cc2)c(C#N)c(=O)[nH]1 | 6.25% | 4.9% | -9.45% | 24.2% | 0.4% | -55.9%
CCc1cc(C(=O)NN)c2ccccc2n1 | -17.6% | -14.6% | -10.6% | -18.4% | -11.8% | 11.5%
c1ccc(-c2n[nH]c(-c3[nH]nc(-c4ccccc4)c3-c3ccccc3)c2-c2ccccc2)cc1 | -12.2% | 15.3% | -12% | 5.15% | 7.35% | 8.2%
Nc1cc(Cl)cc2[nH]c(=O)c3cc(Cl)ccc3c12 | 39.8% | 7.25% | 13.6% | 5.35% | 17.2% | 38%
C/C(CC(=O)Nc1ccc([N+](=O)[O-])cc1)=N/N=C(N)N | -4.25% | -16% | -8.6% | 17.1% | -10.8% | 2.6%
CC(=O)CC(=O)Nc1cccc(C)c1C | -8.1% | -15.2% | 15.3% | -1.7% | 9.3% | -5.6%
C[C@@H]1C[C@H]2[C@@H]3CCC4=CC(=O)C=C[C@]4(C)[C@@]3(F)[C@@H](O)C[C@]2(C)[C@@]1(O)C(=O)CO | 11.8% | -22.3% | -16.2% | 3.45% | -5.1% | 28.1%
CCN(CC)C(=O)C1CCNCC1 | -12.3% | -14.4% | -2% | -27.2% | 9.85% | -7.75%
NC(=O)NC(=O)c1ccccc1 | -10.4% | -15.2% | -10.2% | -9.25% | 3.55% | -7.55%
C(=NC12CC3CC(CC(C3)C1)C2)C1CCCCC1 | -17.1% | -24.8% | 0.05% | 3% | 4.8% | -2.5%
O=C1NC(=O)C(c2ccc(Cl)c(Cl)c2)N1 (stereo unspecified) | 11.2% | -10% | -13.2% | -13.7% | -12.9% | -3.55%
CC(NC(=O)CNC(=O)CNC(=O)CNC(=O)CN)C(=O)O (stereo unspecified) (H-GGGG[ξA]-OH) | -26.9% | -30.9% | -8.55% | -10.6% | -14.5% | -31.6%
Cc1c(N=Nc2cccc(F)c2)c(-c2ccccc2)nn1C(=S)S | 20.2% | 5.25% | 11.7% | 15.9% | 26.8% | 16.7%
CCOC(=O)C1(Br)C(c2ccccc2)NC(=O)N(C2OC(COC(=O)c3ccccc3)C(OC(=O)c3ccccc3)C2OC(=O)c2ccccc2)C1(C)Br (stereo unspecified) | -25.4% | -28.4% | -27.9% | 6.4% | 7% | -22.8%
CCNC(=O)C(C(=O)OCCN(CC)CC)c1ccccc1 (stereo unspecified) | 2.05% | 5.7% | -3.3% | -1.05% | -14.7% | 16.7%
CC(=O)OC1CC1(Br)Br (stereo unspecified) | 6.3% | -15.8% | 18.6% | -37.8% | 6.5% | 5.2%
O=C(NCCCl)Oc1cccn(C(=O)NCCCl)c1=O | 7.15% | 9.7% | -2.55% | 9.1% | 0.65% | -0.8%
